Consider 40 sequences from the supplement of paper PMC6555819.

The subject of one experiment is PPARg:RXRa (NR concentration 180 nM, RXRa partner concentration 90 nM). The experiment is described as follows: PBM binding z-score (relative to random genomic background probes); higher = stronger binding; sequences stand for … in GC…GCGATTGACAGCGTAGAATGAAGG
An outline of the steps:
(§1)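 Binding z-scores were set against random background probes. The data came from custom Agilent 4×180K protein-binding microarrays carrying double-stranded probes with 34-nt variable regions, incubated 1 h with ligand-free nuclear receptor dimers. Partner-specific antibodies detected binding, and scanned fluorescence was regression-normalized.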
In turn, CAAACTGGGTCACCGGAAGGTCAAAGTCCGCATG had a PBM binding z-score of 9.06.
In the case of TCTCGGAGGACACGCAGGTCAGAGCTTTCCAGAG, the PBM binding z-score was -0.00527.
As for CCGAGTAGGTTATCGGGCATTCAGGCAACGGTGA, the PBM binding z-score turned out to be 1.8.
TCTTGTAGGTCAACAGGAGGTTAAGAAAGATCGA: the PBM binding z-score stood at 7.68.
TGAATTAGGTTAAAGATCAGGGAACGTGGCGTCG yielded a PBM binding z-score of 6.76.
Consider ATTCAAAGTTCATCTAGGTAACGTAAGATATGCT, for which the PBM binding z-score stood at 4.18.
Same read-out and setting: with TAGCCTAGGTGATGCGGGCCAGTATAGTGTCGGC the figure was -0.087; with TAGCCTAGGTCCTGGGCCAGTATACCACGCGAAC, -0.0172.
Sequence CCTATTAGTTGACCATAAGGGCAAGCGAAGCTCG yielded a PBM binding z-score of 0.36.
Take GGAACGCGGGCAAGTTGATAGCAGAGTTTGATGG: the PBM binding z-score turned out to be 0.256.
For the sequence TCATATAGGTAATACAGGTGAATGTCGGCATCTA, the PBM binding z-score is 1.73.
As to ATCGAAAGGTCGACGAGGTGAGTTTACACCGTTT, the PBM binding z-score was 2.73.
As to ATATGTAGGTTATCGGGTCATTCAGTTTGCGCAT, the PBM binding z-score was 6.73.
The same measure, in the same setting: under ACAGACAGGTGAGTGAAGGTAACGCAGCTGGACG stands 0.826.
On the same count and under the same terms, with CGTCCAAGGTCAGCAGATCAGTGAAAGCGACGTG the figure was 2.5.
The same measure, in the same setting: under AGAATGAGGTTACCAAAGATCCGGGAAACGCTTG stands 2.5; under AGAACGAGGGCAATGAGTTGCTAGCACGGGTGGC, 1.05.
In turn, CAAACTAGGTCAAAGGTAAAAGTCGAGCCAACCA registered a PBM binding z-score of 13.

Another experiment concerns PPARg:RXRa 270nM:90nM, anti-RXR (NR concentration 270 nM, RXRa partner concentration 90 nM). The experiment is described as above. An outline of the steps:
as §1
Regarding TGAATGAGGTTACAAGATCAGGGAACGTTGCAAA, the PBM binding z-score was 2.54.
Still for that read-out and setting: with CCTCGGAGGACAGAAGGACAGAGCTGTCCGCTTT the figure was -0.854.
Still for that read-out and setting: with ATCCAAAGGTCGTGAGGTGAGTATACAGAAAGGC the figure was 5.62; with CCTTACGGGTGACGAGGTTATAGCACGACGAGCG, 1.82.
Sequence CCGACTGGGGCAAGGTTACGATAACGCACAGCCA returned a PBM binding z-score of 3.25.
Consider TATACAGGGTGAAAGGCCAGAGTACGAATGTCGA, for which the PBM binding z-score is 5.48.
Same read-out and setting: under CAAACTAGATCAAAGGTCAAAGTCGAGCCAACCA stands 10.2.
The same measure, in the same setting: under TCTTGTAGATCAACCAGGTTAAGAAAGCCTGAGT stands 1.51.
TTAATGAGGTTAAAGATCAGGGAACGTGGCGTCG came in with a PBM binding z-score of 7.02.
Same read-out and setting: with ACTCGGCGGACAAAGGTCAGAGCTACGCCAGTGA the figure was 5.97; with TCTATGAGTTGATTAGGGCAACCGAAACAGCGGA, 1.31; with ATCTCTAGGTAACGAAGTTCAGTGAATGCCGAAC, 1.02.
Same read-out and setting: under CTCGAAAGGTCGGTTGAGTTGAGTATACGGATAA stands 0.792; under ACTATTAGTTGATTTAGGGCAACCGATACGACGC, 0.588; under AGAATGAGGTTATTGAGATCAGGGAATTGCGGTC, 2.07.
For the sequence ATCTCTAGGTAAGACTCAGTTCAGTGAAGAACGC, the PBM binding z-score came to 0.385.
Same read-out and setting: under CCTATTAGTTGACCATACGGGCAACCGAAGCTCG stands -0.0431; under TTACCAAGGTGAAAGGTCCTTGATGCACGCCTTG, 6.39; under CCTAGTTGGTCCAGGTCACACACGCTATAGGTAC, 1.46.
On the same count and under the same terms, under CCTCGGAGGACAGGAGGTCAGAGCTGTCCGCTTT stands 0.65.
Still for that read-out and setting: under GTACCAAGGTGAATAGATCGTTGATGAGTAGGCG stands 0.705; under CCTACTGGGCCACGAAAGGTCGTTGATTCAGTGA, 2.93; under CAAACTGGGTCACCGGAAGGTCAAAGTCCGCATG, 7.43.
TCTCGGAGGACACGCAGGTCAGAGCTTTCCAGAG had a PBM binding z-score of 0.98.
In turn, CCGAGTAGGTTATCGGGCATTCAGGCAACGGTGA registered a PBM binding z-score of 2.7.
Still for that read-out and setting: under TCTTGTAGGTCAACAGGAGGTTAAGAAAGATCGA stands 6.79.
The same measure, in the same setting: with TGAATTAGGTTAAAGATCAGGGAACGTGGCGTCG the figure was 7.47; with ATTCAAAGTTCATCTAGGTAACGTAAGATATGCT, 4.51; with TAGCCTAGGTGATGCGGGCCAGTATAGTGTCGGC, -0.902.
TAGCCTAGGTCCTGGGCCAGTATACCACGCGAAC: the PBM binding z-score was -0.469.
Still for that read-out and setting: under CCTATTAGTTGACCATAAGGGCAAGCGAAGCTCG stands 0.458; under GGAACGCGGGCAAGTTGATAGCAGAGTTTGATGG, -0.889.
The same measure, in the same setting: under TCATATAGGTAATACAGGTGAATGTCGGCATCTA stands 2.58; under ATCGAAAGGTCGACGAGGTGAGTTTACACCGTTT, 3.1.
In the case of ATATGTAGGTTATCGGGTCATTCAGTTTGCGCAT, the PBM binding z-score came to 6.32.
Same read-out and setting: with ACAGACAGGTGAGTGAAGGTAACGCAGCTGGACG the figure was 0.162; with CGTCCAAGGTCAGCAGATCAGTGAAAGCGACGTG, 2.9; with AGAATGAGGTTACCAAAGATCCGGGAAACGCTTG, 2.84.
Still for that read-out and setting: under AGAACGAGGGCAATGAGTTGCTAGCACGGGTGGC stands 0.875; under CAAACTAGGTCAAAGGTAAAAGTCGAGCCAACCA, 10.3.

A further experiment relates to PPARg:RXRa 30nM:10nM, anti-RXR (NR concentration 30 nM, RXRa partner concentration 10 nM). The experiment is described as above. In short, it runs like this:
as §1
In turn, TGAATGAGGTTACAAGATCAGGGAACGTTGCAAA showed a PBM binding z-score of 1.05.
The same measure, in the same setting: with CCTCGGAGGACAGAAGGACAGAGCTGTCCGCTTT the figure was -1.07; with ATCCAAAGGTCGTGAGGTGAGTATACAGAAAGGC, 2.33.
Same read-out and setting: with CCTTACGGGTGACGAGGTTATAGCACGACGAGCG the figure was -0.0114; with CCGACTGGGGCAAGGTTACGATAACGCACAGCCA, 0.969.
On the same count and under the same terms, under TATACAGGGTGAAAGGCCAGAGTACGAATGTCGA stands 4.23; under CAAACTAGATCAAAGGTCAAAGTCGAGCCAACCA, 11.1; under TCTTGTAGATCAACCAGGTTAAGAAAGCCTGAGT, 2.7.
The sequence TTAATGAGGTTAAAGATCAGGGAACGTGGCGTCG registered a PBM binding z-score of 6.34.
In turn, ACTCGGCGGACAAAGGTCAGAGCTACGCCAGTGA had a PBM binding z-score of 3.53.
Turning to TCTATGAGTTGATTAGGGCAACCGAAACAGCGGA, the PBM binding z-score amounted to 2.32.
ATCTCTAGGTAACGAAGTTCAGTGAATGCCGAAC: the PBM binding z-score came to 0.0863.
Sequence CTCGAAAGGTCGGTTGAGTTGAGTATACGGATAA returned a PBM binding z-score of 0.314.
Same read-out and setting: under ACTATTAGTTGATTTAGGGCAACCGATACGACGC stands 0.446.
Still for that read-out and setting: with AGAATGAGGTTATTGAGATCAGGGAATTGCGGTC the figure was 0.258; with ATCTCTAGGTAAGACTCAGTTCAGTGAAGAACGC, 0.412.
Consider CCTATTAGTTGACCATACGGGCAACCGAAGCTCG, for which the PBM binding z-score was -0.298.
Turning to TTACCAAGGTGAAAGGTCCTTGATGCACGCCTTG, the PBM binding z-score was 4.88.
Still for that read-out and setting: with CCTAGTTGGTCCAGGTCACACACGCTATAGGTAC the figure was 0.532.
Sequence CCTCGGAGGACAGGAGGTCAGAGCTGTCCGCTTT displayed a PBM binding z-score of -0.913.
In turn, GTACCAAGGTGAATAGATCGTTGATGAGTAGGCG registered a PBM binding z-score of 0.296.
On to CCTACTGGGCCACGAAAGGTCGTTGATTCAGTGA, for which the PBM binding z-score amounted to 0.0833.
On the same count and under the same terms, with CAAACTGGGTCACCGGAAGGTCAAAGTCCGCATG the figure was 4.95.
Same read-out and setting: with TCTCGGAGGACACGCAGGTCAGAGCTTTCCAGAG the figure was 1.99; with CCGAGTAGGTTATCGGGCATTCAGGCAACGGTGA, 0.915; with TCTTGTAGGTCAACAGGAGGTTAAGAAAGATCGA, 5.3.
In the case of TGAATTAGGTTAAAGATCAGGGAACGTGGCGTCG, the PBM binding z-score turned out to be 5.99.
Same read-out and setting: with ATTCAAAGTTCATCTAGGTAACGTAAGATATGCT the figure was 1.84; with TAGCCTAGGTGATGCGGGCCAGTATAGTGTCGGC, -1.01.
Same read-out and setting: under TAGCCTAGGTCCTGGGCCAGTATACCACGCGAAC stands -1.04; under CCTATTAGTTGACCATAAGGGCAAGCGAAGCTCG, -0.0041; under GGAACGCGGGCAAGTTGATAGCAGAGTTTGATGG, -0.573.
Same read-out and setting: under TCATATAGGTAATACAGGTGAATGTCGGCATCTA stands 4.19; under ATCGAAAGGTCGACGAGGTGAGTTTACACCGTTT, 0.726.
On to ATATGTAGGTTATCGGGTCATTCAGTTTGCGCAT, for which the PBM binding z-score amounted to 3.96.
The same measure, in the same setting: with ACAGACAGGTGAGTGAAGGTAACGCAGCTGGACG the figure was -0.109; with CGTCCAAGGTCAGCAGATCAGTGAAAGCGACGTG, 0.511; with AGAATGAGGTTACCAAAGATCCGGGAAACGCTTG, 0.971.
Still for that read-out and setting: with AGAACGAGGGCAATGAGTTGCTAGCACGGGTGGC the figure was -0.288; with CAAACTAGGTCAAAGGTAAAAGTCGAGCCAACCA, 12.5.
